Compounds without any hit were thinned out: in the full panel of roughly 83,000, 20% have a hit.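 Testing used 96-well plates and a 48-hour single-concentration exposure. Example: -40 means 40% of the starting cells died.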 Calls of active or inactive are those of the source. Rule for the calls: active = growth percent below 10; inactive = the rest.
Key:
Assay in all cases: NCI-60 one-dose screen, 48 h (100 = growth as untreated, 0 = no growth, -100 = all killed)
Settings in all cases: 10 µM unless noted
EKVX NSCLC = system: EKVX NSCLC
SN12C renal = system: SN12C renal
UO-31 renal = system: UO-31 renal
TK-10 renal = system: TK-10 renal
ACHN renal = system: ACHN renal
CAKI-1 renal = system: CAKI-1 renal
A498 renal = system: A498 renal
CCRF-CEM leukemia = system: CCRF-CEM leukemia
MOLT-4 leukemia = system: MOLT-4 leukemia
SR leukemia = system: SR leukemia

Measured: growth

CCOC(=O)c1ccc(N=Cc2sc(=O)[nH]c2O)cc1
inactive: EKVX NSCLC 93.4% | SN12C renal 95.3% | UO-31 renal 83.1% | TK-10 renal 98.4% | ACHN renal 90.3% | CAKI-1 renal 88.1% | A498 renal 110% | CCRF-CEM leukemia 101% | MOLT-4 leukemia 99.9% | SR leukemia 117%

CCCc1c(C)c2sc(=O)[nH]c2[nH]c1=O
inactive: EKVX NSCLC 98.8% | SN12C renal 107% | UO-31 renal 94.8% | TK-10 renal 110% | ACHN renal 106% | CAKI-1 renal 99% | A498 renal 112% | CCRF-CEM leukemia 124% | MOLT-4 leukemia 106% | SR leukemia 109%

Nc1nc2c(ncn2[C@@H]2O[C@H](CS)[C@@H](O)[C@H]2O)c(=O)[nH]1
inactive: EKVX NSCLC 95.8% | SN12C renal 97.2% | UO-31 renal 93% | TK-10 renal 96.3% | ACHN renal 99.8% | CAKI-1 renal 94.5% | A498 renal 99.9% | CCRF-CEM leukemia 100% | MOLT-4 leukemia 99% | SR leukemia 101%

COc1cc(/C=C2\CCC/C(=C\c3cc(CN4CCCCC4)c(O)c(OC)c3)C2=O)cc(CN2CCCCC2)c1O
active: SR leukemia 6.77%
inactive: EKVX NSCLC 87.3% | SN12C renal 72.5% | UO-31 renal 58.3% | TK-10 renal 115% | ACHN renal 83.8% | CAKI-1 renal 106% | A498 renal 90.9% | CCRF-CEM leukemia 45.7% | MOLT-4 leukemia 49.8%

O=c1nc2sc3nc4ccccc4cc3cc-2s1
inactive: EKVX NSCLC 48% | SN12C renal 101% | UO-31 renal 117% | TK-10 renal 131% | ACHN renal 105% | CAKI-1 renal 137% | A498 renal 94.6% | CCRF-CEM leukemia 127% | MOLT-4 leukemia 120% | SR leukemia 134%

Cc1ccc(NC2=CC(=O)C(=O)c3ccccc32)c(C)c1
inactive: EKVX NSCLC 143% | SN12C renal 44.1% | UO-31 renal 71.2% | TK-10 renal 80.8% | ACHN renal 15.9% | CAKI-1 renal 82.7% | A498 renal 109% | CCRF-CEM leukemia 43.7% | MOLT-4 leukemia 36.9% | SR leukemia 56.4%

Cc1ccccc1CNC(=O)C1CN(c2ccc(Cl)cc2)N(c2ccc(Cl)cc2)C1=O (stereo unspecified)
inactive: EKVX NSCLC 91.8% | SN12C renal 90.8% | UO-31 renal 64.1% | TK-10 renal 91.3% | ACHN renal 87.4% | CAKI-1 renal 71.6% | A498 renal 86.2% | CCRF-CEM leukemia 84.3% | MOLT-4 leukemia 81.1% | SR leukemia 59.8%

CN(CCc1ccccc1)C(=S)N(C(=O)c1ccc([N+](=O)[O-])cc1)c1ccc(Cl)cc1
inactive: EKVX NSCLC 95.1% | SN12C renal 89% | UO-31 renal 76.8% | TK-10 renal 76% | ACHN renal 106% | CAKI-1 renal 85.5% | A498 renal 93.4% | CCRF-CEM leukemia 39.6% | MOLT-4 leukemia 43.1% | SR leukemia 25%

O=c1c(-c2nc3ccccc3[nH]2)cc2ccccc2n1Cc1cn(Cc2ccc(N3CCOCC3)cc2)nn1
inactive: EKVX NSCLC 89.7% | SN12C renal 49.7% | UO-31 renal 74.8% | TK-10 renal 92.7% | ACHN renal 35.7% | CAKI-1 renal 77.3% | A498 renal 92.4% | CCRF-CEM leukemia 110% | MOLT-4 leukemia 99% | SR leukemia 71.7%

CNCCNc1nc2ccccc2c2c(=O)c3cc(OC)ccc3sc12
active: TK-10 renal -15.1% | CCRF-CEM leukemia 2.47% | MOLT-4 leukemia -28.8% | SR leukemia 5.19%
inactive: EKVX NSCLC 59.2% | SN12C renal 66.3% | UO-31 renal 41.1% | ACHN renal 35.4% | CAKI-1 renal 48% | A498 renal 45.7%

COc1ccc(C2Nc3ncnc(N)c3N=C3c4ccccc4C(=O)C32)cc1 (stereo unspecified)
inactive: EKVX NSCLC 94.5% | SN12C renal 140% | UO-31 renal 67% | TK-10 renal 123% | ACHN renal 92.4% | CAKI-1 renal 80.1% | A498 renal 99.2% | CCRF-CEM leukemia 97.9% | MOLT-4 leukemia 57.9%
active: SR leukemia 9.71%

Cn1c2c(c(=O)[nH]c1=O)NC1=C(C(=O)c3ccccc31)C1(C=C(O)c3ccccc31)N2 (stereo unspecified)
inactive: EKVX NSCLC 95.7% | SN12C renal 108% | UO-31 renal 77.6% | TK-10 renal 134% | ACHN renal 89.7% | CAKI-1 renal 86% | A498 renal 143% | CCRF-CEM leukemia 107% | MOLT-4 leukemia 121% | SR leukemia 47.6%

CCOC(=O)c1sc(-c2ccc(OS(=O)(=O)C[C@]34CCC(CC3=O)C4(C)C)c(C=O)c2)nc1C
active: TK-10 renal 5.83% | CAKI-1 renal 0.933% | A498 renal -2.42%
inactive: EKVX NSCLC 36.5% | SN12C renal 28.7% | UO-31 renal 29% | ACHN renal 39.8% | CCRF-CEM leukemia 11.7% | SR leukemia 21.2%

CC1(O)COCCCCOc2c(CN)cccc2NC(=O)c2nc(cnc2N)-c2ccc(cc2)S(=O)(=O)C(C)(C)C1 (stereo unspecified)
inactive: CAKI-1 renal 39.4%
active: EKVX NSCLC -58% | SN12C renal -81.1% | UO-31 renal -97.5% | TK-10 renal -36.2% | ACHN renal -99.2% | A498 renal -34.4% | CCRF-CEM leukemia 5.36% | MOLT-4 leukemia -15.6% | SR leukemia 8.92%

COc1ccc(-n2c(C(O)c3ccccc3)nn(CN3CCOCC3)c2=S)cc1 (stereo unspecified)
inactive: EKVX NSCLC 111% | SN12C renal 91% | UO-31 renal 77.5% | TK-10 renal 119% | ACHN renal 88.6% | CAKI-1 renal 97% | A498 renal 115% | CCRF-CEM leukemia 96.6% | MOLT-4 leukemia 123% | SR leukemia 193%

CC(C)c1ccc(S(=O)(=O)NC(=O)NC2CCCC2)cc1
inactive: EKVX NSCLC 98.1% | SN12C renal 97.1% | UO-31 renal 95.4% | TK-10 renal 101% | ACHN renal 103% | CAKI-1 renal 96.7% | A498 renal 102% | CCRF-CEM leukemia 98% | MOLT-4 leukemia 94.6% | SR leukemia 95.6%

CCN1C(=O)N(CC)C2Nn3c(s/c(=C\c4ccccc4F)c3=O)=NC21 (stereo unspecified)
inactive: EKVX NSCLC 38.4% | SN12C renal 53.5% | UO-31 renal 65.8% | TK-10 renal 87.2% | ACHN renal 50.8% | CAKI-1 renal 48.1% | A498 renal 43.3% | CCRF-CEM leukemia 34.1% | MOLT-4 leukemia 44% | SR leukemia 24.5%

CN1CCN(Cc2ccc(NC(=O)c3[nH]ncc3Nc3cc(OC4CCCC4)ncn3)cc2)CC1
active: ACHN renal 8.8% | CCRF-CEM leukemia 5.67% | MOLT-4 leukemia 5.56% | SR leukemia 4.42%
inactive: EKVX NSCLC 60.1% | SN12C renal 24.9% | UO-31 renal 25.8% | TK-10 renal 88.3% | CAKI-1 renal 19.2% | A498 renal 49.6%

CCOC(=O)c1sc(-c2ccc(OS(=O)(=O)c3ccc(Br)s3)c(C=O)c2)nc1C
active: SN12C renal 4.77% | UO-31 renal -0.882% | TK-10 renal -1.6% | ACHN renal 7.37% | CAKI-1 renal 3.48% | CCRF-CEM leukemia 8.75%
inactive: EKVX NSCLC 85.6% | A498 renal 65.3% | SR leukemia 13.9%

O=C1/C(=C/c2ccc(O)cc2)COc2ccc(O)c(O)c21
active: SN12C renal -4.74% | UO-31 renal -88.5% | ACHN renal -16.2% | CAKI-1 renal 6.4% | CCRF-CEM leukemia 9.61% | MOLT-4 leukemia 4.43%
inactive: EKVX NSCLC 71.5% | TK-10 renal 54.1% | A498 renal 98.4% | SR leukemia 12.7%

CS(=O)(=O)Nc1ccc(C(=O)NC(C(=O)NO)c2ccc(-c3cccc(F)c3)cc2)cc1 (stereo unspecified)
inactive: EKVX NSCLC 97.4% | SN12C renal 75.3% | UO-31 renal 19.3% | TK-10 renal 30.3% | ACHN renal 58.7% | CAKI-1 renal 49.9% | A498 renal 95.6% | CCRF-CEM leukemia 95.1% | MOLT-4 leukemia 103% | SR leukemia 78.8%

COc1ccc(-c2c(-c3ccc(OC)c(O)c3)cnc3ncnn23)cc1
inactive: EKVX NSCLC 98.1% | SN12C renal 105% | UO-31 renal 94.1% | TK-10 renal 98% | ACHN renal 105% | CAKI-1 renal 95.1% | A498 renal 91.9% | CCRF-CEM leukemia 102% | SR leukemia 109%

CCN1C(=O)N(CC)C2Nn3c(s/c(=C4\C(=O)N(C(C)C)c5ccccc54)c3=O)=NC21 (stereo unspecified)
inactive: EKVX NSCLC 29.9% | SN12C renal 47.7% | UO-31 renal 55.8% | TK-10 renal 86.6% | ACHN renal 43.1% | CAKI-1 renal 45.9% | A498 renal 37.4% | CCRF-CEM leukemia 19.3% | SR leukemia 21.2%

COc1cc(/C=C2\CN(S(=O)(=O)c3ccccc3)C/C(=C\c3cc(CN4CCCC4)c(O)c(OC)c3)C2=O)cc(CN2CCCC2)c1O
inactive: EKVX NSCLC 24.7% | UO-31 renal 34.7% | TK-10 renal 26.8% | ACHN renal 12.1% | CAKI-1 renal 75.3% | SR leukemia 17.5%
active: SN12C renal -25.8% | A498 renal 8.57% | CCRF-CEM leukemia 7.45% | MOLT-4 leukemia 1.22%

O=C(/C=C/c1cccc(Cl)c1)OCc1ccc2cc1OCC#C/C=C\C#CCO2
inactive: EKVX NSCLC 115% | SN12C renal 95.7% | UO-31 renal 80.2% | TK-10 renal 122% | ACHN renal 99.4% | CAKI-1 renal 101% | A498 renal 76.7% | CCRF-CEM leukemia 84% | MOLT-4 leukemia 73.2% | SR leukemia 63%

O=Cc1c(OCc2cnnn2CC(=O)Nc2ccc(Cl)cc2)ccc2ccccc12
inactive: EKVX NSCLC 96.6% | SN12C renal 97.3% | UO-31 renal 73.2% | TK-10 renal 118% | ACHN renal 94.9% | CAKI-1 renal 94% | A498 renal 96.7% | CCRF-CEM leukemia 110% | MOLT-4 leukemia 90.7% | SR leukemia 90.5%

Nc1ccccc1-c1ccc(-c2ccc(Cl)cc2)c2c1[nH]c1ccccc12
inactive: EKVX NSCLC 70.6% | SN12C renal 66.5% | UO-31 renal 26.1% | TK-10 renal 84% | ACHN renal 75.2% | CAKI-1 renal 50% | A498 renal 72.4% | CCRF-CEM leukemia 37.4% | MOLT-4 leukemia 25.8% | SR leukemia 53.6%
